# Columns and labels:
# Experiment in all cases: PBM binding z-score (relative to random genomic background probes); higher = stronger binding; sequences stand for … in GC…GCGATTGACAGCGTAGAATGAAGG
# [1] = system: FXR:RXRa (NR concentration 270 nM, RXRa partner concentration 90 nM)
# Summary of the method: (§1)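 Binding buffer was PBS pH 7.4 with 2% milk, 0.02% Triton X-100, 1 mM DTT, 0.2 mg/mL BSA and 0.4 mg/ml salmon testes DNA. In it, ligand-free nuclear receptor dimers were incubated 1 h on custom Agilent 4×180K protein-binding microarrays carrying double-stranded probes. Antibodies against each partner (one per run) detected binding, and z-scores were calculated against random background probes after regression normalization of scanned fluorescence.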
# [2] = system: LXRa:RXRa (NR concentration 270 nM, RXRa partner concentration 90 nM)
# Summary of the method: as §1
# [3] = system: LXRa homodimer (NR concentration 270 nM)
# Summary of the method: as §1
# [4] = system: LXRb:RXRa (NR concentration 270 nM, RXRa partner concentration 90 nM)
# Summary of the method: as §1
# [5] = system: LXRb homodimer (NR concentration 270 nM)
# Summary of the method: as §1
# [6] = system: PPARa:RXRa (NR concentration 270 nM, RXRa partner concentration 90 nM)
# Summary of the method: as §1
# [7] = system: PPARg:RXRa (NR concentration 180 nM, RXRa partner concentration 90 nM)
# Summary of the method: as §1
# [8] = system: PPARg:RXRa 270nM:90nM, anti-RXR (NR concentration 270 nM, RXRa partner concentration 90 nM)
# Summary of the method: as §1
# [9] = system: PPARg:RXRa 30nM:10nM, anti-RXR (NR concentration 30 nM, RXRa partner concentration 10 nM)
# Summary of the method: as §1
# [10] = system: PPARg:RXRa 90nM:30nM, anti-RXR (NR concentration 90 nM, RXRa partner concentration 30 nM)
# Summary of the method: as §1
Sequence,PBM binding z-score [1],PBM binding z-score [2],PBM binding z-score [3],PBM binding z-score [4],PBM binding z-score [5],PBM binding z-score [6],PBM binding z-score [7],PBM binding z-score [8],PBM binding z-score [9],PBM binding z-score [10]
AGTCAAAGTTCAGGACGAGGTAACGTGAAGCACG,4.49,3.69,1,1.68,-0.0491,3.33,4.84,4.84,2.04,4.12
CAAGCTAGGTCACGAAAGGTCAAAGTCGAATGAC,7.45,8.14,8.09,7.63,2.75,6.5,7.39,7.14,4.23,6.31
AGTCAAAGTTCAGGAGGAGGTAACGTAAAGCACG,4.22,3.87,1.6,2.24,0.773,3.67,5.03,5.22,2.38,3.98
ATCTCTAGGTAAGACTCACTTCAGTGAAGAACGC,0.0875,0.0793,-0.134,0.11,0.863,0.00782,0.276,0.0551,0.479,0.192
ATCTCTAGGTAAGACTCAGTTCAGTCAAGAACGC,0.474,0.647,0.721,0.685,0.923,0.293,0.116,0.136,0.155,0.184
TCTAGTTGTTCACGGAGGTCACACACGACGGGTA,2.82,3.29,2.83,3.17,0.94,3.66,1.84,2.89,3.43,3.07
TTACCAAGGTGAAAGGTGGTTGATGCACGCCTTG,0.879,0.449,-0.508,0.171,-0.366,2.81,4.38,5.35,3.06,4.85
TCGAGTAGGTTAGTCGCGGCATTCAGCCAACATA,-0.279,-0.139,-0.606,-0.576,-1.32,0.228,-0.37,0.565,1.03,0.9
ATCGAAAGGTCGACAAGGTGAGTATACACCGTTT,4.68,3.45,0.283,3,0.522,4.41,2.79,3.21,1.2,2.21
ACTATTAGTTGAGACGAGGGTAACCGATAGGTTG,0.247,0.035,-0.0924,-0.182,0.187,-0.0411,0.515,0.0504,0.213,0.176
CCTCGGAGGACAGAAGGTCACAGCTGTCCGCTTT,2.65,3.33,0.899,2.27,-0.713,3.54,0.989,2.62,-0.00709,1.83
AATACAGGGTCATCGTAGGCGAGAGTACGCACAG,7.5,6.16,2.08,4.6,1.54,5.94,6.58,6.21,2.48,4.92
TAACCAAGGTGAGCTGAGGTCGTTGATCCAACTC,2.66,1.63,-0.195,0.348,-0.934,1.81,0.206,0.531,-0.0525,0.137
TTCCCAAGGTGAAGGTCGTTGATCCCTCTGTAGA,2.26,2.23,-0.0326,1.74,-0.362,2.26,0.674,1.81,0.663,1.37
TCATAAAGGTAAAAGGTGAAAGTCGGTGTGGTAA,3.11,2.59,0.231,2.75,0.0475,5.08,6.24,6.25,6.38,6.73
TCTAGTTGATCAAAGGTCACACACTCGAAATGCG,5.64,5.85,3.84,5.63,1.9,5.8,7.89,7.86,7.94,8.62
AGAACGAGGGCAATGAGTTGATTGCACGGGTGGC,0.165,0.157,-0.593,-0.398,-0.715,1.23,1.15,0.624,-0.179,0.252
GGAACGAGGGCATTCGAGTGGATAGCATGGCGAT,0.825,0.32,-0.525,-0.0544,-0.833,1.13,0.858,0.594,-0.34,-0.0101
TTACCTAGGTGAGCTGAGGTCGTTGATCCAACTC,0.355,0.722,-0.414,0.389,-0.985,1.68,0.522,1.09,0.135,0.445
CAAACTAGGTCAAGGTCAAAGTCGGTTTGTGCCA,6.65,5.95,4.23,4.67,1.63,6.12,9.81,8.12,7.05,8.27
CGTACAAGGTCAATGCTAGGTCAGTGAAAGCATT,7.34,6,2.7,4.55,1.54,5.5,5.12,5.6,2.08,4.22
TCTATTAGTTGAAGAGCAACCGACGAGTCCGTTT,0.119,0.663,-0.0692,0.436,0.0793,0.395,-0.0464,1.45,3.13,2.28
CTCGAAAGGTCGGTTGAGGTGAGTACACGGATAA,2.34,1.85,-0.128,1.5,-0.0877,2.77,0.546,1.4,0.191,0.951

# Reference: the supplement of paper PMC6555819
